# Source: PubChem BioAssay
# This is a sample that favours compounds with a hit; in the whole collection about 15% have one here.
# TDP1 cell CPT – growth inhibition of DT40 Tdp1-/-;hTDP1 cells with camptothecin (screen for TDP1 inhibitors); chicken DT40 Tdp1-/-;hTDP1 cells + 20 nM CPT, ATP luminescence, 48 h; Potency, µM (series often up to 46.2 µM), most hits filed as inhibitors; actives 12% (n = 420,000); AID 686979; also: nearly all actives have a fitted effect of over 55% in size
#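 Chicken DT40 Tdp1-/- cells stably complemented with human TDP1 were seeded at 400 cells/well in medium containing 20 nM camptothecin, exposed to pin-transferred compounds, and grown at 37 °C for at least 48 hr. Viability was read as ATP luminescence.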
# ELG1 repair inh – inhibitors of ELG1-dependent DNA repair in HEK293T cells | HEK293T ELG1-luciferase reporter, luminescence, 16 h; DNA damage induced by 5-fluorouridine | Potency, µM (doses to about 46.1 µM), hits mostly inhibitors | actives 2.3% (n = 330,000) | AID 504467; also: nearly all actives have a fitted effect of over 55% in size
#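 Cells (2,000 per well) received 5-fluorouridine plus test compound or DMSO and were incubated 16 hr at 37 °C, 5% CO2. Luciferase activity was read by luminescence 30 min after ONE-Glo addition; signal suppression marked inhibition of damage-induced ELG1 function.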
# RORgamma inh – ROR gamma (mouse) transcription inhibition. P51450. Drosophila S2 Gal4-RORgamma UAS-luciferase reporter, 20 h. Potency, µM (highest dose often 53.6 µM), hits mostly inhibitors. actives 5.4% (n = 310,000); also: nearly all actives have a fitted effect of over 60% in size
#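 Using a luciferase readout, inhibitors were identified by reduced reporter activity in Drosophila cells coexpressing a copper-inducible Gal4–ROR gamma fusion and UAS-driven Photinus luciferase, incubated 20 hr after 700 uM copper sulfate.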
# DT40 TDP1 no CPT – qHTS for Inhibitors of human tyrosyl-DNA phosphodiesterase 1 (TDP1): qHTS in cells in absence of CPT. Potency, µM (titrated, usually from 46.2 µM), actives largely listed as inhibitors. actives 15% (n = 420,000). DT40 Tdp1-/- hTDP1 cells, no CPT, ATP luminescence, 48 h; also: nearly all actives have a fitted effect of over 55% in size
#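 A cellular qHTS used chicken DT40 cells lacking endogenous Tdp1 but carrying stably transfected human TDP1. Compounds were applied without camptothecin, and cell growth kinetics were judged by ATP-dependent luminescence after ≥48 hr.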
# Gal4-VP16 FLuc – counter-screen for ROR gamma inhibitors: Gal4-VP16 reporter | Drosophila S2 Gal4-VP16 UAS-luciferase, luminescence, 20 h | actives 3.5% (n = 310,000) | Potency, µM (highest dose often 53.6 µM), hits mostly inhibitors | AID 2546;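 also: Gal4-VP16 expression switched on by copper sulfate through the metallothionein promoter; nearly all actives have a fitted effect of over 50% in size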
# 12-LOX inh – blocks human arachidonate 12S-lipoxygenase; purified 12hLO, xylenol orange hydroperoxide absorbance; actives 1.1% (n = 580,000); AID 1671190; P18054; Potency, µM (titrated, usually from 108 µM), hits mostly inhibitors
# Target sequence (P18054 whole entry, looked up): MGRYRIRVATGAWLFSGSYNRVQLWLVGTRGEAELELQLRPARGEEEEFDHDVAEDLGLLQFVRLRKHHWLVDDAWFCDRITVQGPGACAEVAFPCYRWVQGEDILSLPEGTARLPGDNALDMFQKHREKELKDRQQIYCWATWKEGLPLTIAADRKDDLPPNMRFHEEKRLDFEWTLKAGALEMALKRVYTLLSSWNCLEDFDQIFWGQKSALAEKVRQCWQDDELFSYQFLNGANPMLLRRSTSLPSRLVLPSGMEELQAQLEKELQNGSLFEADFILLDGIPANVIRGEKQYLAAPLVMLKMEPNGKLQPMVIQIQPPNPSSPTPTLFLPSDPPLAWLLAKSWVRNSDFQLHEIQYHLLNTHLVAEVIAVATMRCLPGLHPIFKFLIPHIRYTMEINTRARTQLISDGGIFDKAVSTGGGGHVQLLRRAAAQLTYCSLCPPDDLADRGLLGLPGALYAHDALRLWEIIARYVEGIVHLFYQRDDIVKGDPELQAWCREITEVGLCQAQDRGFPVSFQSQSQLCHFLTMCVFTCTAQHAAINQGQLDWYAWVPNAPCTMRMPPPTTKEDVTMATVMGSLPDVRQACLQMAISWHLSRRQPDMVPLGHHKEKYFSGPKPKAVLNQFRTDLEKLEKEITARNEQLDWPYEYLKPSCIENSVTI
#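 Purified human 12hLO (150 nM final) in 25 mM Hepes, 0.01% Triton X-100, pH 7.0 was preincubated 15 min at room temperature with compound. Then 40 uM arachidonic acid was added, 30 min. Hydroperoxide was read by Fe-XO absorbance ratio 573/405 nm.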
# A number is an active result; - = inactive; ? = inconclusive; . = no result given; [ ] = remark or other dose. Calls follow the shape of the dose curve; as a rule, active = well fitted curve in the direction sought with a large enough effect; inconclusive = small, poorly fitted or top-dose-only effect, or another doubt; inactive = no such curve, though single readings can be large; an effect the other way counts as inactive or inconclusive.
SMILES,TDP1 cell CPT,ELG1 repair inh,RORgamma inh,DT40 TDP1 no CPT,Gal4-VP16 FLuc,12-LOX inh
COc1ccc2[nH]c(C)c(CCNC(=S)Nc3cc(C)cc(C)c3)c2c1,?,-,2.24µM,?,11.2µM,?
N#Cc1ccccc1/C=N/Nc1nc(-c2ccccc2)c2cc(Cl)ccc2n1,?,-,-,?,-,?
COc1cccc(/C=N/NC(=O)c2[nH]c(C)c(C(=O)N/N=C/c3cccc(OC)c3)c2C)c1,?,21µM,-,?,-,-
CC1=C[C@@H](CN2CCN(C)CC2)[C@H](C(C)C)C[C@H]1Cc1nnc(-c2ccc(C)cc2)o1,.,.,.,.,.,-
COc1ccccc1-c1nc(C#N)c(N2CC(C)CC(C)C2)o1 (centres undefined),?,-,-,18.4µM,-,-
O=C(Cn1nc(-c2ccccc2)c2ccccc2c1=O)Nc1ccc(F)cc1,-,-,-,?,-,?
Cc1cc(C)n(CC(=O)Nc2ccc(C(=O)NCc3ccco3)cc2)c(=O)c1C#N,.,.,.,.,.,-
Fc1ccc(N=Cc2ccc3ncccc3c2)c(Cl)c1,.,.,.,.,.,-
CC(C)Sc1n[nH]c2nc3c(c(=O)n12)C1(CCCC1)Cc1ccccc1-3,.,-,11µM,.,-,.
CN(C)S(=O)(=O)c1cccc(NC(=O)c2ccc3ccccc3n2)c1,.,.,.,.,.,-
CN(CC(=O)Nc1ccc(N2CCOCC2)cc1)C(=O)CC(c1ccccc1)c1ccccc1,-,-,-,-,-[10 µM],-
O=S(=O)(Nc1ccc(-c2csc(-c3ccccc3)n2)cc1)c1ccccc1,-,-,?,18µM,-,-
CC1Cc2cc(S(=O)(=O)CCC(=O)NCc3ccco3)ccc2N1C(=O)C1CC1 (centres undefined),6.5µM,-,-,2.9µM,-,-
Cn1c(SCC(=O)c2cc(Cl)c(Cl)s2)nnc1-c1ccco1,-,-,?,-,?,-
Cn1c(N)c(C(=O)CCl)c(=O)n(Cc2ccccc2)c1=O,2.3µM,21µM,-,5.8µM,?,-
CCOc1ccc(Cn2c(Oc3ccc(F)cc3)nc3c2c(=O)n(C)c(=O)n3C)cc1OCC,.,.,.,.,.,-
CC(Cc1c[nH]c2ccccc12)NC(N)=O (centres undefined),-,-,-,-,-,-
CCOC(=O)C1=C(C)OC(n2cccc2)=C(C#N)C1c1ccc(OC)cc1 (centres undefined),.,.,.,.,.,-
C/C(=C1/C(=O)N(c2ccc([N+](=O)[O-])cc2)N=C1c1ccccc1)N(C)C,.,-,?,.,14.1µM,.
CCOC(=O)N1CCN(C(=O)c2ccc3c(c2)N(Cc2ccccc2)CCS3)CC1,?,?,-,26µM,-,-
CCCn1nc(C(=O)NC(c2ccccc2)c2ccccc2)c2ccccc2c1=O,.,.,.,.,.,-
Cc1cc(N2CCOCC2)nc2ccc(NC(=O)Nc3ccccc3)cc12,.,.,.,.,.,-
O=C(CCc1ccccc1)NC(=S)Nc1ccccc1Br,?,?,3.5µM,?,?,?
Cc1cc(Cl)ccc1NC(=O)CN1CCCC1,-,-,-,-,-,-
FC(F)(F)c1cnc(Sc2nnc(-c3ccncc3)n2C2CC2)c(Cl)c1,.,.,.,.,.,-
SMILES,TDP1 cell CPT,ELG1 repair inh,RORgamma inh,DT40 TDP1 no CPT,Gal4-VP16 FLuc,12-LOX inh
Cc1[nH]n(C(N)=S)c(=O)c1N=Nc1ccc2ccccc2c1,?,?,1µM,?,3.98µM,?
COc1ccc(NC(=O)Nc2ccccc2C(N)=O)cc1OC,-,.,-,-,?,-
CCOc1ccc(-c2c(C)nn3c(C)c(C(=O)NCc4ccc(Cl)cc4)cnc23)cc1OCC,1.16µM,.,.,1.64µM,.,-
c1ccc2c3c([nH]c2c1)-c1[nH]ncc1CC3,16.4µM,-,-,?,-,-
Cc1ccc(S(=O)(=O)N2CCN(C(=O)CNC(=O)c3ccc4c(c3)OCO4)CC2)cc1,.,.,.,.,.,-
COc1ccc(NC(=O)c2ncoc2-c2ccc(OC)c(OC)c2)cc1OC,.,.,.,.,.,-
CCC[C@@H](CN[C@@H](CNC)[C@H](C)CC)NCC1CCC(C(C)(C)C)CC1 (some centres undefined),1µM,-,11µM,0.65µM,?,-
CCc1nnc(NC(=O)CSc2ncc(-c3ccccc3)n2CC)s1,?,-,11µM,-,?,?
CC1(C)Cc2c(cnn2-c2ccc(F)cc2)C(NC(=O)CCC(F)(F)F)C1 (centres undefined),-,-,-,-,-,-
COc1cccc(CN2C[C@@H](CO)[C@H](NC(=O)C3CCC3)C2)n1,.,.,.,.,.,-
Oc1ccc(Cl)cc1CNC1CCCCC1,-,.,.,?,.,?
OCCNc1nc(-c2ccccc2)c2cc(Cl)ccc2n1,-,-,-,-,-,-
CN1/C(=C/C(=O)C2CC2)C(C)(C)c2ccccc21,?,-,-,23.1µM,?,?
CCN(C(=O)c1nn(C)c(=O)c2ccccc12)c1nc2ccccc2s1,.,.,.,.,.,-
COCCn1c(N2CCN(CCO)CC2)nc2c1c(=O)[nH]c(=O)n2C,.,.,.,.,.,-
Cc1ccc(NC(=O)C(C)OC(=O)Cc2c[nH]c3ccccc23)cc1 (centres undefined),-,?,.,-,.,-
COCC1CN(C2CCC2)CC12CCN(C(=O)c1ccn[nH]1)CC2 (centres undefined),.,.,.,.,.,-
COc1ccccc1Cc1c(-c2ccc(Cl)cc2)nc2ccc(Br)cn12,20.6µM,.,.,?,.,?
CC(=O)c1ccc(NC(=O)CSC2=C(C#N)C(c3ccccc3C)C3=C(CCCC3=O)N2)cc1 (centres undefined),.,.,.,.,.,-
N#CCCN1CCN(CCC#N)c2ccccc21,-,.,.,-,.,28µM
S=C1CCSc2ccc(Cl)cc2N1,?,-,4µM,?,10µM,-
Cc1nnc(NCc2ccc(Cl)cc2)c2c1nnn2Cc1ccc(F)cc1,-,.,.,-,.,-
CC(C)CCC1=NC2(CCN(C(=O)CCN3CCCCC3=O)CC2)C(=O)N1,.,.,.,.,.,-
CCCCN1CCc2c([nH]c3c(C)cccc23)C1=O,29µM,?,-,?,-,?
c1ccc2c(c1)[nH]c1c(N3CCOCC3)ncnc12,16µM,?,-,13µM,?,-
Cc1ccc(CNC(=O)Cn2cc(S(=O)(=O)Cc3ccccc3F)c3ccccc32)cc1,15µM,.,.,?,.,?
O=C(NCc1ccc(Cl)cc1Cl)C1CCN(S(=O)(=O)c2ccc3c(c2)OCCCO3)CC1,20.6µM,?,-,?,-,-
Cc1ccccc1OCC(=O)NNC(=O)Nc1ccc(Cl)cc1,5.8µM,-,-,4.6µM,-,-
COc1cccc(S(=O)(=O)NCc2ccc3c(c2)OCO3)c1,-,-,-,-,-,-
